# Calls of active or inactive are those of the source. The calls were made as follows: active = hit-call score of the fitted dose curve at least 0.9, where 1 is the maximum; inactive = score below 0.9.
# Read-out: TIMP metallopeptidase inhibitor 2 (TIMP2), TIMP2 (gene 7077)
# Assay: BSK_hDFCGF_TIMP2: BioMAP Diversity Plus: hDFCGF Assay for TIMP metallopeptidase inhibitor 2 (TIMP2) Biomarker Activity (AID 2284289)
# Conditions: primary human foreskin fibroblasts
# Description: BSK_hDFCGF is a cell-based, multiplexed-readout assay that uses foreskin fibroblast, a human skin primary cell, with measurements taken at 24 hours after chemical dosing in a 96-well plate.BSK_hDFCGF_TIMP2 is an assay component measured in the BSK_hDFCGF assay. It measures TIMP-2 antibody related to regulation of gene expression using ELISA technology.Data from the assay component BSK_hDFCGF_TIMP2 was analyzed at the endpoint, BSK_hDFCGF_TIMP2, in the positive analysis fitting direction relative to DMSO as the negative control and baseline of activity. Using a type of binding reporter, gain or loss-of-signal activity can be used to understand protein changes. To generalize the intended target to other relatable targets, this assay endpoint is annotated to the 'protease' intended target family, where the subfamily is 'matrix metalloproteinase'.
# The levels of cell surface (or secreted, indicated by the prefix "s") biomarker endpoints were measured by ELISA. Overt cytotoxicity to cells in confluent adherent cultures (all systems other than the BT system) was assessed by measuring total protein levels using sulforhodamine B (SRB) staining in parallel cultures at the time of biomarker measurements, indicated as SRB endpoints. For proliferation assays for adherent cell types, individual cell types are cultured at sub-confluence and relative cell numbers quantified by SRB staining at time points optimized for each system (48 h: 3C and CASM3C systems; 72 h: BT and HDF3CGF systems; 96 h: SAg system). SRB was performed by staining cells with 0.1% SRB after fixation with 10% TCA and reading wells at 560 nm.Viability and proliferation of PBMC (T cells) was quantified by Alamar Blue reduction for the SAg and BT systems. For PBMC viability (referred to as PBMC Cytotoxicity within the assay endpoint names), cells were plated (75,000/well in a 96-well plate) and then chemical samples added for 1 h before addition of activators, SEB and TSST-1 (20 ng/mL final concentration each). Cells were incubated for 90 h. Then, Alamar Blue (20 uL/well) (Invitrogen, Cat DAL1100) was added for 6 h, and the plates were read with a fluorescence microplate reader at 546/580 nm (excitation/emission). For PBMC proliferation, cells were plated and activated as above but incubated for only 16 h prior to addition of Alamar Blue. Plates were read after 6 h.
row,SMILES,outcome
1,CC[Si](OC(C)=O)(OC(C)=O)OC(C)=O,inactive
2,CC(=O)OCCC(C)CC(C)(C)C (configuration not stated),inactive
3,Cc1cc(C2(c3cc(C)c(O)cc3C)OS(=O)(=O)c3ccccc32)c(C)cc1O,inactive
4,CC(=O)[C@H]1CC[C@H]2[C@@H]3CC=C4C[C@@H](O)CC[C@]4(C)[C@H]3CC[C@]12C,inactive
5,C=CCOC(=O)CCC1CCCCC1,inactive
6,COc1cc(C=O)ccc1OC(=O)C(C)C,inactive
7,NCCNCCN,inactive
8,OC[C@H]1O[C@H](O[C@]2(CCl)O[C@H](CCl)[C@@H](O)[C@@H]2O)[C@H](O)[C@@H](O)[C@H]1Cl,inactive
9,OC1OC[C@@H](O)[C@H](O)[C@H]1O (some centres not stated),inactive
10,C[C@H]1C[C@@H]2[C@H]([C@@H](O)C[C@@]3(C)[C@H]2CC[C@]3(O)C(=O)CO)[C@@]2(C)C=CC(=O)C=C12,inactive
11,CCC(=O)OCc1ccccc1,inactive
12,Nc1cc([N+](=O)[O-])ccc1O,inactive
